Source: PubChem BioAssay AID1159580 (chemical genetic matrix, 2015)
Where “and” joins values, the source holds several entries; their conditions need not be identical. Equal values may be shown once. Among all 5,500 compounds or so, about 2,000 (36%) were called active. Roughly 18% stayed inconclusive and do not appear here. No stated cut-off is given here; in the data, active means normalized growth mostly below about 0.91 (no sharp cut-off); inconclusive means no clear call, values can overlap the other calls; inactive means mostly above about 0.92. This is one part of the list.

Experiment: chemical genetic growth profiling, strain panel (AID 1159580);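 further: tested at 20 µM; growth read once vehicle control cultures reached saturation at 30 °C; 1 = growth at the plate median or of vehicle wells; lower values mean less growth of the strain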
Settings: S. cerevisiae deletion strains, growth OD

Measured: normalized growth

C/C=C(/C)C(=O)O[C@@H]1[C@H](OC(C)=O)[C@@]2(CO)C(CC1(C)C)C1=CCC3[C@@]4(C)CC[C@H](O[C@@H]5O[C@H](C(=O)O)[C@@H](O[C@@H]6O[C@H](CO)[C@@H](O)[C@H](O)[C@H]6O)[C@H](O)[C@H]5O[C@@H]5O[C@H](CO)[C@@H](O)[C@H](O)[C@H]5O)[C@](C)(CO)C4CC[C@@]3(C)[C@]1(C)C[C@H]2O (some centres not stated)
inactive: locus YAL021C, strain ccr4, active compounds read low 1.01 | locus YAL026C, strain drs2, active compounds read low 0.983 | locus YAL030W, strain snc1, active compounds read low 0.987 | locus YBL061C, strain skt5, active compounds read low 0.983 | locus YBR009C, strain hhf1, active compounds read low 0.938 | locus YBR021W, strain FUR4, active compounds read low 0.989 | locus YBR023C, strain chs3, active compounds read low 0.992 | locus YBR171W, strain sec66, active compounds read low 0.996 | locus YBR229C, strain ROT2, active compounds read low 1.01 | locus YBR231C, strain swc5, active compounds read low 0.979 | locus YBR279W, strain paf1, active compounds read low 0.989 | locus YCL011C, strain gbp2, active compounds read low 0.986 | locus YCL016C, strain dcc1, active compounds read low 0.994 | locus YCL029C, strain bik1, active compounds read low 1.03 | locus YCL061C, strain MRC1, active compounds read low 0.981 | locus YCL069W, strain vba3, active compounds read low 0.987 | locus YCR088W, strain abp1, active compounds read low 0.989 | locus YDL005C, strain med2, active compounds read low 0.982 | locus YDL035C, strain GPR1, active compounds read low 1.02 | locus YDL040C, strain nat1, active compounds read low 0.973 | locus YDL074C, strain BRE1, active compounds read low 0.999 | locus YDL101C, strain DUN1, active compounds read low 1.02 | locus YDL185W, strain tfp1, active compounds read low 1.02 | locus YDL192W, strain arf1, active compounds read low 1.02 | locus YDR001C, strain nth1, active compounds read low 0.981 | locus YDR069C, strain doa4, active compounds read low 0.982 | locus YDR101C, strain arx1, active compounds read low 1.01 | locus YDR137W, strain rgp1, active compounds read low 0.975 | locus YDR159W, strain sac3, active compounds read low 0.96 | locus YDR162C, strain NBP2, active compounds read low 1.02 | locus YDR195W, strain ref2 0.929 | locus YDR297W, strain sur2, active compounds read low 0.993 | locus YDR318W, strain mcm21, active compounds read low 1.03 | locus YDR334W, strain swr1, active compounds read low 0.985 | locus YDR335W, strain msn5, active compounds read low 0.989 | locus YDR388W, active compounds read low 1.02 | locus YDR392W, strain spt3, active compounds read low 0.874 | locus YDR502C, strain sam2, active compounds read low 1.02 | locus YEL003W, strain gim4, active compounds read low 0.992 | locus YEL037C, strain rad23, active compounds read low 0.991 | locus YEL061C, strain CIN8 (second series), active compounds read low 0.987 | locus YEL061C, strain CIN8, active compounds read low 1.01 | locus YER015W, strain faa2, active compounds read low 0.983 | locus YER016W, strain bim1, active compounds read low 0.991 | locus YER110C, active compounds read low 1.03 | locus YER111C, strain swi4, active compounds read low 0.968 | locus YER155C, strain BEM2 (second series), active compounds read low 0.997 | locus YER155C, strain BEM2, active compounds read low 0.999 | locus YER167W, strain BCK2, active compounds read low 1.01 | locus YFR010W, strain ubp6, active compounds read low 0.991 | locus YGL078C, strain dbp3, active compounds read low 1.02 | locus YGL086W, strain mad1, active compounds read low 1.03 | locus YGL167C, strain pmr1, active compounds read low 0.987 | locus YGL173C, strain kem1, active compounds read low 0.966 | locus YGL227W, strain vid30, active compounds read low 0.982 | locus YGL240W, strain doc1, active compounds read low 0.97 | locus YGL248W, strain PDE1, active compounds read low 1.01 | locus YGL253W, strain hxk2, active compounds read low 0.974 | locus YGR135W, strain pre9, active compounds read low 1.01 | locus YGR252W, strain gcn5, active compounds read low 0.965 | locus YHR013C, strain ard1, active compounds read low 0.965 | locus YHR027C, strain rpn1, active compounds read low 0.992 | locus YHR030C, strain SLT2, active compounds read low 1.01 and 0.987 | locus YHR079C, strain IRE1 (second series), active compounds read low 1.03 | locus YHR079C, strain IRE1, active compounds read low 0.972 | locus YHR094C, strain hxt1, active compounds read low 1.03 | locus YHR129C, strain ARP1, active compounds read low 1.01 | locus YHR142W, strain chs7, active compounds read low 1.01 | locus YHR200W, strain rpn10, active compounds read low 1.01 | locus YIL066C, strain RNR3, active compounds read low 1.01 | locus YIL073C, strain SPO22, active compounds read low 1.15 | locus YIL125W, strain kgd1, active compounds read low 1.02 | locus YIR030C, strain dcg1, active compounds read low 1.03 | locus YJL092W, strain hpr5, active compounds read low 0.989 | locus YJL095W, strain BCK1 (second series), active compounds read low 0.992 | locus YJL095W, strain BCK1, active compounds read low 1.02 and 0.969 | locus YJL115W, strain asf1, active compounds read low 0.989 | locus YJL129C, strain trk1, active compounds read low 0.984 | locus YJL134W, strain LCB3, active compounds read low 1 | locus YJL154C, strain vps35, active compounds read low 0.987 | locus YJL164C, strain tpk1, active compounds read low 1.01 | locus YJL166W, strain qcr8, active compounds read low 1 | locus YJL168C, strain set2, active compounds read low 1.01 | locus YJL187C, strain SWE1 (second series), active compounds read low 1.02 | locus YJL187C, strain SWE1, active compounds read low 0.996 | locus YJR043C, strain POL32, active compounds read low 0.99 | locus YJR066W, strain TOR1, active compounds read low 1.01
